Experimental data from the supplement of paper PMC11732987, “Enantioselective OTUD7B fragment discovery through chemoproteomics screening and high-throughput optimisation” (Communications Chemistry, 2025).

How the values were obtained:
Test in all cases: log2 ratio of Biotin-Ahx-Ub-VS probe labelling (fragment/DMSO); higher = less target engagement (more negative = stronger competition), active = hit call of the paper (q ≤ 0.05, log2 ratio ≤ -1)
Details in all cases: compound concentration: 200 uM; treatment time: 3 h
[1] = biological target: T1, ALG13 (UniProt Q9NP73)
T1 sequence (whole entry): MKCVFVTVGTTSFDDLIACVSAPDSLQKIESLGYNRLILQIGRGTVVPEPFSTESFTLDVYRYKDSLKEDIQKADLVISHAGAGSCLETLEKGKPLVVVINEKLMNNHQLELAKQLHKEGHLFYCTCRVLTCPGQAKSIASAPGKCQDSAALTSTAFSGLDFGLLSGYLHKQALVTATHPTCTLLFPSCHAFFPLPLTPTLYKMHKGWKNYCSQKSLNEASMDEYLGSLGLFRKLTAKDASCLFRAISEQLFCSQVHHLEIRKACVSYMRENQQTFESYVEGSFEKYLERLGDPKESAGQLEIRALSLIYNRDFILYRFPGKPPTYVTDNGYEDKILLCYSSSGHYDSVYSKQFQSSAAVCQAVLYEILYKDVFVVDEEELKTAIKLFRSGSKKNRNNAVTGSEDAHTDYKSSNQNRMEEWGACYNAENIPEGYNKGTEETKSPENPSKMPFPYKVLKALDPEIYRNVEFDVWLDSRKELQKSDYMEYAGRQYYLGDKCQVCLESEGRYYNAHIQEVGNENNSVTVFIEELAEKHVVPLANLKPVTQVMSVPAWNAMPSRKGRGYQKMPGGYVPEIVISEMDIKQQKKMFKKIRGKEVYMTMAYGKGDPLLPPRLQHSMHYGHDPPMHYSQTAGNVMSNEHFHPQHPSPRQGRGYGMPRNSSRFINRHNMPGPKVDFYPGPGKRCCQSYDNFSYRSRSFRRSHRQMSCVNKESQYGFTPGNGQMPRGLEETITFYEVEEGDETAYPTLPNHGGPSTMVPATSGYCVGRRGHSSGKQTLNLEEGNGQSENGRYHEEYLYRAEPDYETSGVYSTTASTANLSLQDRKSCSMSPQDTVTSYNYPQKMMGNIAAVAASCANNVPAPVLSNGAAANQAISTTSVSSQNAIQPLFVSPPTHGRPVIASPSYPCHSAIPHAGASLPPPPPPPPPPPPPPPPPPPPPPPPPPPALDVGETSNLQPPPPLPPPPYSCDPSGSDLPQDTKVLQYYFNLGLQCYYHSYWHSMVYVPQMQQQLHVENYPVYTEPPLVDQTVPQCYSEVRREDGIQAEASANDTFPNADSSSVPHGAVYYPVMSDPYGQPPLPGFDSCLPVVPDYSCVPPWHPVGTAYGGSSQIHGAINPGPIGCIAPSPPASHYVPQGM
Procedure, shortened: (§1)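 Average log2 ratios of fragment over vehicle were obtained by unpaired t-test from global-median-normalised Spectronaut label-free quantities. Proteins with ≥2 unique peptides were included. HEK293T lysate (495 µg per sample) was treated in triplicate with fragment at 200 µM or vehicle for 3 h, then with Biotin-Ahx-Ub-VS at 0.5 µM final for 1 h, and labelled DUBs were NeutrAvidin-enriched and run by diaPASEF LC-MS/MS.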

[2] = biological target: ATXN3 (UniProt P54252)
Sequence of ATXN3 (P54252 whole entry): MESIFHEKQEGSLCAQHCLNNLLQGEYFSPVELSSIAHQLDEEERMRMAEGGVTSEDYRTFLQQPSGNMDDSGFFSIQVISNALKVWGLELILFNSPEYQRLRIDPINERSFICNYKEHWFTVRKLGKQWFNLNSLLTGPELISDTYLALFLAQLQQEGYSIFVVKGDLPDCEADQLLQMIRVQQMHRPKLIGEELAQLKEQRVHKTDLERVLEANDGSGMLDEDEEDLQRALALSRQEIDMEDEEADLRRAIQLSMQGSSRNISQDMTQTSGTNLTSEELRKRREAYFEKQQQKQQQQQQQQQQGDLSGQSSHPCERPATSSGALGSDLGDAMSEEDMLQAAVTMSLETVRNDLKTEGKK
Procedure, shortened: as §1

[3] = biological target: T2, BAP1 (UniProt Q92560)
T2 sequence (whole entry): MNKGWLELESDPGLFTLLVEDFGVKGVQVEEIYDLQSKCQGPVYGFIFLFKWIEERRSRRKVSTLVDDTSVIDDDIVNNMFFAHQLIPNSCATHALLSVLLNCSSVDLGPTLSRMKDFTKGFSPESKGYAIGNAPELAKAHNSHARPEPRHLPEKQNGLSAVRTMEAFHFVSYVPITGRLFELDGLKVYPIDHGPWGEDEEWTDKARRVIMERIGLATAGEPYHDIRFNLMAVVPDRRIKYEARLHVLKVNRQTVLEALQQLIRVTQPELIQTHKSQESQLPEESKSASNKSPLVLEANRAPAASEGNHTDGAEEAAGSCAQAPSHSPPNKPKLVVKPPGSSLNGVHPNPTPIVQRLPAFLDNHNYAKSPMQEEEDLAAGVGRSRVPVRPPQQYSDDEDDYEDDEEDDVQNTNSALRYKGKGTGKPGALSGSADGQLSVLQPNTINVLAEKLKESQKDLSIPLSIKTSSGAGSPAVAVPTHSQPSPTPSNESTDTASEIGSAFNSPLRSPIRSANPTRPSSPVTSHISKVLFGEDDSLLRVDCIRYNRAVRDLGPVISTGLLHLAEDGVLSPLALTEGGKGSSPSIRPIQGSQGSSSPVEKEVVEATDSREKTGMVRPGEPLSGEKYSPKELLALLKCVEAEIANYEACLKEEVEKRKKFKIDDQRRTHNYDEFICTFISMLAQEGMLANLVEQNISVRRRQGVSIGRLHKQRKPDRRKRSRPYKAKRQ
Procedure, shortened: as §1

[4] = biological target: EIF3F (UniProt O00303)
Sequence of EIF3F (O00303 whole entry): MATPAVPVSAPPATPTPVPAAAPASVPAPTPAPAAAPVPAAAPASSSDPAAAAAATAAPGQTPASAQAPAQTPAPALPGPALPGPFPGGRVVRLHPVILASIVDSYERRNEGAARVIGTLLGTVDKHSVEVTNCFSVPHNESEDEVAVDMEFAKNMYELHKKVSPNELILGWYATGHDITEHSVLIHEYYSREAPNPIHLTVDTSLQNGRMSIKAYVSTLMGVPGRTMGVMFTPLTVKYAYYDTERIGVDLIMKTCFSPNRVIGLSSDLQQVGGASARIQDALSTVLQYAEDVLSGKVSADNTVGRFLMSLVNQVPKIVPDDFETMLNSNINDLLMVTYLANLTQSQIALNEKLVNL
Procedure, shortened: as §1

[5] = biological target: EIF3H (UniProt O15372)
Sequence of EIF3H (O15372 whole entry): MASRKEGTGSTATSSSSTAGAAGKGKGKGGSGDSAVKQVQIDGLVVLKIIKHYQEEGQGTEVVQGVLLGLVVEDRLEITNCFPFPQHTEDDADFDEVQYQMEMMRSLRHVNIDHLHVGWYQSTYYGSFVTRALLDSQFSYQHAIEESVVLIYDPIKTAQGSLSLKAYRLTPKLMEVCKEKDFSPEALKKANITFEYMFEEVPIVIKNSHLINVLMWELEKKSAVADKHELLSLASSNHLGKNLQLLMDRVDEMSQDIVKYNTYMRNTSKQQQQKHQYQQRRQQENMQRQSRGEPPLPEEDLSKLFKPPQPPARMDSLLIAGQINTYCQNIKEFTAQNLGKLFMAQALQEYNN
Procedure, shortened: as §1

[6] = biological target: T3, FAM105A (UniProt Q9NUU6)
T3 sequence (whole entry): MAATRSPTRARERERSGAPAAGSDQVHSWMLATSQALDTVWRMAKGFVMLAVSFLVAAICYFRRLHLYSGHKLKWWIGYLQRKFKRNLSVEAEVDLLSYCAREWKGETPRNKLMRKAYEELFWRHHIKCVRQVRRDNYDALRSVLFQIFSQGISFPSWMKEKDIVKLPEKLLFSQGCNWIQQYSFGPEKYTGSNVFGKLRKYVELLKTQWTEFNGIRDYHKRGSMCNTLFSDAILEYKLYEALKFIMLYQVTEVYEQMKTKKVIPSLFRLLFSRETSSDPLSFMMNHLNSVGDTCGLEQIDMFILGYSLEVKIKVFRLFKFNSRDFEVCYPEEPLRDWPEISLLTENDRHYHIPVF
Procedure, shortened: as §1

[7] = biological target: OTUB1 (UniProt Q96FW1)
Sequence of OTUB1 (Q96FW1 whole entry): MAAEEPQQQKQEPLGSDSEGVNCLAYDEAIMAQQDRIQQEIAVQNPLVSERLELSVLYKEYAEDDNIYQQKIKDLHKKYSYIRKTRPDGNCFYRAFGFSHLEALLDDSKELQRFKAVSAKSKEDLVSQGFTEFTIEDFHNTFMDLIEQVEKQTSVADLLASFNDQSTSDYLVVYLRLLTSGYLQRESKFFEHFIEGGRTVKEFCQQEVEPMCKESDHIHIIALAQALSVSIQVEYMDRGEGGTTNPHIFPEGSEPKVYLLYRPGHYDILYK
Procedure, shortened: as §1

[8] = biological target: T4, OTUD4 (UniProt Q01804)
T4 sequence (whole entry): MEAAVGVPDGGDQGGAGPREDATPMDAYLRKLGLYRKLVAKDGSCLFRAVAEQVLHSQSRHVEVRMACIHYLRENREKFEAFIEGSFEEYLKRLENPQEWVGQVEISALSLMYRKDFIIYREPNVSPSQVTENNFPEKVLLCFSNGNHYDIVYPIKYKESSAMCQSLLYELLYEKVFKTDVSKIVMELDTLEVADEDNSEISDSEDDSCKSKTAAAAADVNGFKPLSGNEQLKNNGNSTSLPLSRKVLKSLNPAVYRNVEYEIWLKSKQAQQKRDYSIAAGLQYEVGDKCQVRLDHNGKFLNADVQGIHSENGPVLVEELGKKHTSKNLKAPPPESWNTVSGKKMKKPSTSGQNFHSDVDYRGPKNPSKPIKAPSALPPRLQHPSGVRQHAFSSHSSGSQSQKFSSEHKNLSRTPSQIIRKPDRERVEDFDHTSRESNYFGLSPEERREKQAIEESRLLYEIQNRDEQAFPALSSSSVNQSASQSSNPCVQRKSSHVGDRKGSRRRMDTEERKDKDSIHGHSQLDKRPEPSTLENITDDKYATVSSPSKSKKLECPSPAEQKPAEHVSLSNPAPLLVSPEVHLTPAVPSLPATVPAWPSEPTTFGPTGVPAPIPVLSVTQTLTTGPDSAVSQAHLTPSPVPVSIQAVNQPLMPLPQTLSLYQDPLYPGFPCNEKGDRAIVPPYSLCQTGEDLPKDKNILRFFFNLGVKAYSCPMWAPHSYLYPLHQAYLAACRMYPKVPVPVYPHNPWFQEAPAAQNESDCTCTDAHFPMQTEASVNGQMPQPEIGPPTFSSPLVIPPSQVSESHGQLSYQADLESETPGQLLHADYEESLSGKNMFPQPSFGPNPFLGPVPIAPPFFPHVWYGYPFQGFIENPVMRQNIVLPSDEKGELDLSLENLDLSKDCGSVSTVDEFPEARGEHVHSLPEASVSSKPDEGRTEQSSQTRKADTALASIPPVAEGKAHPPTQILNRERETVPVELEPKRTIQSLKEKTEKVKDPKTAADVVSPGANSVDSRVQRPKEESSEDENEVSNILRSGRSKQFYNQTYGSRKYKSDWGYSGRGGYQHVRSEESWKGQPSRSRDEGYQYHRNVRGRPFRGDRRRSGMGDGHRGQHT
Procedure, shortened: as §1

[9] = biological target: T5, OTUD5 (UniProt Q96G74)
T5 sequence (whole entry): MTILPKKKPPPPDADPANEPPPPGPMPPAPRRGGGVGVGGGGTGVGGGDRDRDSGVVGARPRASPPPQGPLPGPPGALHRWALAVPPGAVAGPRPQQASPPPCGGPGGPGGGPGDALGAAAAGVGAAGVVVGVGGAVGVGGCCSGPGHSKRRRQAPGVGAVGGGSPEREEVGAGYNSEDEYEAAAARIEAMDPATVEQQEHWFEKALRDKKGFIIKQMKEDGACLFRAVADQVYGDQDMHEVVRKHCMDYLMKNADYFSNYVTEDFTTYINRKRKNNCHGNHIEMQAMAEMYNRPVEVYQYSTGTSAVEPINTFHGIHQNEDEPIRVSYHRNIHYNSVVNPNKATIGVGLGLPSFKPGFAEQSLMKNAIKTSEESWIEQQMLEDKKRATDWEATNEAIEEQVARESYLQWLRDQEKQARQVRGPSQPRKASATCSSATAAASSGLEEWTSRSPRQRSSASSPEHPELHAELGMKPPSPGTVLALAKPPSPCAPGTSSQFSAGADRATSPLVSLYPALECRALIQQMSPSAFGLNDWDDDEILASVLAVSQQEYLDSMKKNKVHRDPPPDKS
Procedure, shortened: as §1

Measured: log2 ratio of Biotin-Ahx-Ub-VS probe labelling

Cl.O=C(CCl)N1CCCC(c2ncc[nH]2)C1 (centres undefined)
inactive: [1] 0.0212 | [2] -0.259 | [3] -0.246 | [4] -0.0106 | [5] 0.267 | [6] 0.0977 | [7] -0.0773 | [8] -0.288 | [9] -0.22
